Assay results published in PubChem BioAssay (NCI).
About 79,000 compounds went through this panel and 15% of them were active in at least one assay; those are over-represented in the sample as a whole. A number with no mark means an inactive call. Activity calls are given as the source filed them. Rule as the data show it: active = growth inhibition above about 70%; inactive = the rest.

Key:
[1] = NCI Yeast Anticancer Drug Screen. Data for the rad50 strain (AID 155);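 also: 0% = growth of vehicle-only cultures of the same strain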; settings: S. cerevisiae rad50 strain growth inhibition, hits give high values
In short: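 Vehicle-treated cultures provide the reference for the growth inhibition reported for compound-exposed, repair-deficient yeast.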

[2] = NCI Yeast Anticancer Drug Screen. Data for the mec2-1 strain (AID 157); settings: S. cerevisiae mec2-1 strain, hits give high values
In short: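 mec2-1 yeast strain, carrying an alteration in DNA damage repair or cell cycle control, was exposed to compounds; growth inhibition was measured relative to vehicle-treated controls.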

[3] = NCI Yeast Anticancer Drug Screen. Data for the sgs1 mgt1 strain (AID 161);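 also: 0% = growth of cultures given vehicle only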; settings: S. cerevisiae sgs1 mgt1 strain, hits give high values
In short: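 This yeast growth screen uses a strain with defined DNA-repair lesions; compound-treated growth is compared with vehicle-treated growth.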

[4] = NCI Yeast Anticancer Drug Screen. Data for the cln2 rad14 strain (AID 165);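 also: 0% = growth equal to vehicle treated cultures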; settings: S. cerevisiae cln2 rad14 strain, hits give high values
In short: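 Yeast carrying cln2 and rad14 alterations (cell cycle control and DNA damage repair) were exposed to compounds. Growth inhibition was measured against vehicle-treated controls.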

[5] = NCI Yeast Anticancer Drug Screen. Data for the bub3 strain (AID 167); settings: S. cerevisiae bub3 mutant strain, hits give high values
In short: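 Mutant yeast screening strain plus compound; vehicle-treated cultures serve as the 0% inhibition reference.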

[6] = NCI Yeast Anticancer Drug Screen. Data for the mlh1 rad18 strain (AID 175); settings: S. cerevisiae mlh1 rad18 strain growth inhibition, hits give high values
In short: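 Growth inhibition of the yeast strain was measured after compound exposure and expressed relative to vehicle-treated controls. The strain carries defined defects in DNA damage repair.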

[7] = at 5.0 µM (retest, dose inferred, filed as 0.5)
[8] = at 50.0 µM (retest, dose inferred, filed as 5.0)

SMILES	growth inhibition [1, 7]	growth inhibition [1, 8]	growth inhibition ([1]; at 50.0 µM)	growth inhibition [2, 7]	growth inhibition [2, 8]	growth inhibition ([2]; at 50.0 µM)	growth inhibition [3, 7]	growth inhibition [3, 8]	growth inhibition ([3]; at 50.0 µM)	growth inhibition [4, 7]	growth inhibition [4, 8]	growth inhibition ([4]; at 50.0 µM)	growth inhibition [5, 7]	growth inhibition [5, 8]	growth inhibition ([5]; at 50.0 µM)	growth inhibition [6, 7]	growth inhibition [6, 8]	growth inhibition ([6]; at 50.0 µM)
C[n+]1c(/C=C/c2ccccc2Cl)ccc2ccccc21	-3%	37%	98.7% (active)	2%	80% (active)	99% (active)	-8%	35%	99.2% (active)	0%	34%	98.5% (active)	-5%	33%	98.8% (active)	-8%	48%	98.8% (active)
COc1ccc(CN2CCCN(Cc3ccc(OC)cc3OC)C2c2cc(Cl)cc(Cl)c2O)c(OC)c1	10%	52%	73.8% (active)	16%	93% (active)	33.3%	-10%	75% (active)	76.2% (active)	-2%	35%	30.9%	3%	79% (active)	3.9%	27%	94% (active)	61.4%
OC(CC(CC(O)(C(F)(F)F)C(F)(F)F)=NN=C(CC(O)(C(F)(F)F)C(F)(F)F)CC(O)(C(F)(F)F)C(F)(F)F)(C(F)(F)F)C(F)(F)F	41%	73% (active)	83.7% (active)	31%	92% (active)	84.3% (active)	32%	88% (active)	78.5% (active)	35%	72% (active)	72% (active)	37%	81% (active)	82.7% (active)	46%	93% (active)	67.6%
CCC1=C(C)/C(=C/c2[nH]c(C(Br)Br)c(CC)c2C)N=C1C(Br)Br	-1%	98% (active)	30.6%	-6%	99% (active)	45.1%	2%	99% (active)	26%	-6%	97% (active)	75.2% (active)	0%	93% (active)	49.3%	0%	98% (active)	45.6%
CCOC(=O)/C=C(\CC(=O)OCC)C(=O)OCC	-3%	3%	99.5% (active)	-1%	-8%	99.7% (active)	-1%	5%	99.2% (active)	-3%	-6%	13.4%	4%	25%	99.5% (active)	-3%	-2%	99.3% (active)
CC(=O)N1c2ccccc2Sc2ccc3ccc(C(=O)CCl)cc3c21	81% (active)	97% (active)	87.2% (active)	83% (active)	98% (active)	90.5% (active)	92% (active)	98% (active)	89.9% (active)	70% (active)	97% (active)	88.3% (active)	93% (active)	97% (active)	89.2% (active)	65%	97% (active)	87.8% (active)
CCCC(CCC)NCCOC(=O)C(CC)c1ccccc1 (configuration not stated)	3%	42%	88% (active)	-5%	23%	15.9%	12%	63%	88.3% (active)	-35%	62%	55.9%	7%	75% (active)	49.6%	4%	47%	75% (active)
Oc1ccc(COCCBr)c2cccnc12	8%	98% (active)	98.8% (active)	-2%	99% (active)	99.5% (active)	4%	99% (active)	99.2% (active)	8%	98% (active)	98.5% (active)	1%	98% (active)	99.2% (active)	30%	99% (active)	99.2% (active)
Cc1cccc2nc3nc(Cl)c(Cl)nc3n12	4%	76% (active)	75.7% (active)	17%	82% (active)	50.1%	13%	91% (active)	64.5%	7%	54%	51.5%	8%	36%	51.4%	26%	95% (active)	90.8% (active)
C=C(C)COc1ccccc1C(OCC)OCC	1%	21%	49.9%	7%	19%	14.9%	3%	28%	29.1%	-1%	27%	13.7%	0%	20%	31.6%	0%	39%	78.5% (active)
CC(=O)C1C(=O)C=C(C)OC1=O (configuration not stated)	4%	21%	40.5%	8%	18%	29.1%	1%	18%	-0.75%	7%	13%	3.7%	0%	2%	28.9%	4%	23%	70.7% (active)
O=C(O)/C=C/C(=O)Nc1cccc2c1C(=O)c1ccccc1-2	18%	89% (active)	92.3% (active)	-18%	93% (active)	97.9% (active)	35%	95% (active)	97.3% (active)	8%	96% (active)	89.7% (active)	17%	93% (active)	95.9% (active)	34%	97% (active)	96.1% (active)
C=C(CN(C)C)C(=O)c1ccccc1	-5%	4%	56.6%	8%	41%	65%	8%	17%	56%	-26%	12%	9.55%	-20%	19%	77.7% (active)	-4%	17%	74.8% (active)
COc1ccc(C2COc3c(ccc(O)c3O)C2)cc1 (configuration not stated)	1%	99% (active)	93.3% (active)	9%	99% (active)	97.3% (active)	-2%	97% (active)	94.7% (active)	11%	98% (active)	89.2% (active)	11%	98% (active)	81.4% (active)	1%	98% (active)	96.8% (active)
Cc1cc(OC(=O)CCl)ccc1C(C)(C)C	1%	12%	56.4%	2%	13%	40.5%	0%	1%	56.4%	5%	5%	5.5%	0%	5%	30.5%	2%	18%	84.6% (active)
Cc1ccc([S@](=O)c2occc2C=O)cc1	37%	88% (active)	74.5% (active)	29%	98% (active)	88.5% (active)	38%	98% (active)	84.5% (active)	23%	43%	13.4%	43%	98% (active)	62.6%	41%	96% (active)	88.2% (active)
O=C(N/C(=C\c1cccc([N+](=O)[O-])c1)c1nc2ccccc2s1)c1ccccc1	36%	98% (active)	98.5% (active)	29%	98% (active)	98.6% (active)	55%	98% (active)	98.9% (active)	12%	98% (active)	98.1% (active)	40%	98% (active)	97.8% (active)	29%	98% (active)	98.2% (active)
C/C(=N/NC(=S)N1CCCCC1)c1cccc(/C(C)=N\NC(=S)N2CCCCC2)n1	-13%	93% (active)	74.2% (active)	-1%	95% (active)	88% (active)	6%	96% (active)	74.7% (active)	-10%	94% (active)	87.3% (active)	8%	94% (active)	90% (active)	-3%	95% (active)	88.2% (active)
O=[N+]([O-])c1c[nH]c2ncnc(SCc3ccccc3)c12	98% (active)	98% (active)	100% (active)	99% (active)	99% (active)	99.3% (active)	99% (active)	99% (active)	99.2% (active)	86% (active)	99% (active)	94.3% (active)	97% (active)	99% (active)	98.7% (active)	98% (active)	98% (active)	98.9% (active)
